SSB-PriA inh: inhibitors of Klebsiella pneumoniae PriA binding to SSB C-terminal tail. AlphaScreen SSBct-PriA binding, biotinylated peptide. inhibition, % at 33 µM. actives 0.6% (n = 430,000); in the data active = inhibition mostly above about 37%, no sharp cut-off; inactive = mostly below about 20%;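 note: plate controls were negative control peptide for no effect and reference peptide for full effect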
BoNT A protease: blocks Botulinum neurotoxin A light chain protease | inhibition, % at 10 µM | multiplex microsphere protease substrate cleavage, flow cytometry | actives 0.17% (n = 360,000) | AID 588499; note: plate controls were buffer without enzyme for full effect and enzyme alone for no effect
MazF activator: increases E. coli MazEF RNase cleavage of RNA | AID 504720 | P0AE70 | actives 0.32% (n = 350,000) | FAM/BHQ RNA-DNA oligo cleavage fluorescence, 5 h | activation, % at 20 µM; in the data active = activation above about 50%
BoNT F protease: BoNT F light chain protease inhibition. Multiplex microsphere protease cleavage assay, flow cytometry. inhibition, % at 10 µM. actives 0.22% (n = 360,000); in the data active = inhibition above about 35%, passing the limit was not always enough; inconclusive = no clear call, values can overlap the other calls; note: plate controls were buffer without enzyme for full effect and enzyme alone for no effect
Autofluor counter: compound fluorescence in toxin protease inhibitor counterscreen | compound autofluorescence counterscreen, microsphere flow cytometry; hits give high values | fluorescence intensity (no concentration beside the values) | actives 3.1% (n = 360,000); in the data active = fluorescence intensity above about 16000; inconclusive = no clear call, values can overlap the other calls
Anthrax LF prot: inhibitors of Bacillus anthracis lethal factor protease. P15917. multiplex microsphere protease cleavage assay, LF. inhibition, % at 10 µM. actives 0.12% (n = 360,000); note: plate controls were buffer without enzyme for full effect and enzyme alone for no effect
Target sequence (P15917 whole entry, looked up): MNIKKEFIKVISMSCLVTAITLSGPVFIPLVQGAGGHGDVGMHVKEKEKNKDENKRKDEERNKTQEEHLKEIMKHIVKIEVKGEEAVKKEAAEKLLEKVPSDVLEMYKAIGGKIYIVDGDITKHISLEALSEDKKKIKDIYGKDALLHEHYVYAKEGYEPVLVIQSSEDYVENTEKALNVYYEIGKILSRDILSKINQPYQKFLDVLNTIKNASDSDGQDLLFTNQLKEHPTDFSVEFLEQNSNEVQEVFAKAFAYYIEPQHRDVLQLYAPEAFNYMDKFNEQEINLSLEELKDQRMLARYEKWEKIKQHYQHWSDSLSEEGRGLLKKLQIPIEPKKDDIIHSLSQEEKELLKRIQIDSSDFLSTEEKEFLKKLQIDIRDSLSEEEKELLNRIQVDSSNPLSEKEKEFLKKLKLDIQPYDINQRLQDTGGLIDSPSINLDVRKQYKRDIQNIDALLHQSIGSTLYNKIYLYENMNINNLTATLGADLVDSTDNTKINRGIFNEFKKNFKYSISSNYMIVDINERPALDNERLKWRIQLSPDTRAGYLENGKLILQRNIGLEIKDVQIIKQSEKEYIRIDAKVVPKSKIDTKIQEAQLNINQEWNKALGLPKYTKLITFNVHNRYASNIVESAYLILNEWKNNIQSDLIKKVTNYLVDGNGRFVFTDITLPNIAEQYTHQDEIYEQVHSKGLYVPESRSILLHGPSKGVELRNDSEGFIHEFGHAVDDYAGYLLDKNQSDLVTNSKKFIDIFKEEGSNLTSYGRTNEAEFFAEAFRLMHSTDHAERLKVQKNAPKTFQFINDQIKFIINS
Numbers without * were called inactive. A selection: hits, their analogues and other compounds. The true share with any hit is near 3.3%. Cut-off read from the data, not from the text of the source, unless noted: active = inhibition above about 30%; inconclusive = no clear call, values can overlap the other calls; inactive = below that.

`CCN(C(=O)CSc1nc2nc(C)cc(C)n2n1)c1cccc(C)c1` gave SSB-PriA inh 3, BoNT A protease 1, MazF activator -2, BoNT F protease 2, Autofluor counter 16126* and Anthrax LF prot -2.
O=C(Nc1ccc(F)cc1)C1(c2cccs2)CCCC1 was read as SSB-PriA inh -40.
Screening Cc1ccc(C2CC2c2n[nH]c(=S)n2-c2ccc(C)cc2)cc1 (centres undefined) returned SSB-PriA inh 1, BoNT A protease inconclusive, MazF activator 2, BoNT F protease -2, Autofluor counter 24709* and Anthrax LF prot -3.
`Cc1n[nH]c(C)c1N` gave SSB-PriA inh 1.
For COc1cc(NS(=O)(=O)c2ccc(NC(=O)c3ccc4c(c3)OCCO4)cc2)nc(OC)n1 the results were SSB-PriA inh -19.
`C=CCn1c(SCC(=O)c2cc(C)n(Cc3cccs3)c2C)nnc1-c1ccncc1` gave SSB-PriA inh 9, BoNT A protease 1, MazF activator 2, BoNT F protease 0, Autofluor counter 3140 and Anthrax LF prot 2.
`O=C(NCc1ccco1)c1ccccc1-c1ccccc1` gave SSB-PriA inh 4, BoNT A protease 1, MazF activator 3, BoNT F protease 3, Autofluor counter 22200* and Anthrax LF prot -4.
Screening O=C(O)c1cc(-n2cccc2)ccn1 returned SSB-PriA inh 95*.
`CCOC(=O)NC(Nc1sc2c(c1C(N)=O)CCCC2)(C(=O)OCC)C(F)(F)F` (centres undefined) gave SSB-PriA inh -2, BoNT A protease inconclusive, MazF activator 3, BoNT F protease 8, Autofluor counter 20183* and Anthrax LF prot 2.
Screening COc1ccc(-n2c(O)c(/C=N/NS(=O)(=O)c3cc(C)ccc3C)c3ccccc3c2=O)cc1OC returned BoNT A protease -5, MazF activator -11, BoNT F protease 0, Autofluor counter 17279* and Anthrax LF prot -2.
COC(=O)c1c(NC(=O)c2ccnn2C)sc2c1CCN(C(C)=O)C2 was read as SSB-PriA inh -8.
CCCn1cnc2cc(NCc3cccc(OC)c3O)ccc21 was read as SSB-PriA inh 14, BoNT A protease 2, MazF activator -8, BoNT F protease -2, Autofluor counter 19022* and Anthrax LF prot -1.
`C=CCSc1ncccc1C(=O)NCc1ccc(C)cc1` gave SSB-PriA inh -12, BoNT A protease 2, MazF activator 1, BoNT F protease 0, Autofluor counter 19941* and Anthrax LF prot -2.
Screening O=S1(=O)Nc2c(ccc3cccnc23)-c2ccccc21 returned SSB-PriA inh 97*, BoNT A protease -3, MazF activator -5, BoNT F protease -11, Autofluor counter 10425 and Anthrax LF prot 1.
Screening O=S(=O)(c1ccc(-c2csc(-c3cccnc3)n2)cc1)N1CCCCC1 returned SSB-PriA inh -12, BoNT A protease 0, MazF activator 0, BoNT F protease -2, Autofluor counter 22447* and Anthrax LF prot -4.
For Cc1c(Cl)cccc1NC(=O)CCC(=O)NNC(=O)c1ccccc1Cl the results were SSB-PriA inh -8, BoNT A protease inconclusive, MazF activator -1, BoNT F protease -4, Autofluor counter 17035* and Anthrax LF prot 0.
Screening COc1cc(/C=N/NC(=O)CSc2cccc3cccnc23)cc(OC)c1OC returned SSB-PriA inh active.
Screening CCOc1cc(S(=O)(=O)Nc2ccccc2C(=O)O)ccc1F returned SSB-PriA inh 0.
For Cn1c(=O)c2c(ncn2CC(=O)NCCc2csc(-n3cccn3)n2)n(C)c1=O the results were SSB-PriA inh -14.
Screening Cc1nc2c(C(=O)N3CCC4(CC3)OCCO4)cnn2c(C)c1Cc1cccc(Cl)c1 returned SSB-PriA inh -1, BoNT A protease 0, MazF activator 1, BoNT F protease -4, Autofluor counter 3969 and Anthrax LF prot -2.
Cc1oc(-c2cccs2)nc1CN1CCC(C(=O)N2CCCC2)CC1 was read as SSB-PriA inh -7, BoNT A protease 0, MazF activator 4, BoNT F protease -4, Autofluor counter 5362 and Anthrax LF prot 6.
`CCCC(=O)Nc1cc(-c2cn3nc(OC)ccc3n2)ccc1C` gave SSB-PriA inh -17.
CN(C)c1ccc(CNn2cnnc2SCc2ccc(F)cc2)cc1 was read as SSB-PriA inh 16, BoNT A protease 1, MazF activator -9, BoNT F protease -1, Autofluor counter 10764 and Anthrax LF prot -1.
CC1=C(C(=O)Nc2ccccc2)C(c2cc(CN3CCOCC3)cs2)C2=C(CCCC2=O)N1 (centres undefined) was read as SSB-PriA inh -5, BoNT A protease 0, MazF activator 0, BoNT F protease -1, Autofluor counter 3435 and Anthrax LF prot 1.
For O=C(NCCc1ccccc1)c1ncn[nH]1 the results were SSB-PriA inh -2, BoNT A protease inconclusive, MazF activator 0, BoNT F protease 0, Autofluor counter 20498* and Anthrax LF prot 2.
For COc1ccccc1-n1cnc2cc(NCc3ccccn3)ccc21 the results were SSB-PriA inh 22, BoNT A protease 2, MazF activator 5, BoNT F protease -1, Autofluor counter 22276* and Anthrax LF prot -6.
For O=C(NC(=S)Nc1cc(Cl)ccc1N1CCOCC1)c1ccc(-c2cccc(Cl)c2)o1 the results were SSB-PriA inh -2, BoNT A protease -1, MazF activator -2, BoNT F protease 0, Autofluor counter 16940* and Anthrax LF prot 0.
For CC1CCCCC1NC(=O)C1CCN(S(=O)(=O)N2CCCCCC2)CC1 (centres undefined) the results were SSB-PriA inh -14, BoNT A protease 10, MazF activator -1, BoNT F protease 11, Autofluor counter 18939* and Anthrax LF prot -14.
For COCCNC(=O)c1ccc2c(=O)n(Cc3ccco3)c(SCC(=O)NC3CCCC3)nc2c1 the results were SSB-PriA inh -13, BoNT A protease 1, MazF activator 0, BoNT F protease 4, Autofluor counter 21828* and Anthrax LF prot -9.
For O=C(Nc1cc(F)ccc1F)c1c[nH]c(=O)n(Cc2ccccc2Cl)c1=O the results were SSB-PriA inh -19.
Cc1ccc(C(=O)Nc2nc(-c3ccccn3)cs2)s1 was read as SSB-PriA inh 47*, BoNT A protease 0, MazF activator 9, BoNT F protease -8, Autofluor counter 4050 and Anthrax LF prot 2.
